Where “and” joins values, the source holds several entries; their conditions need not be identical. Identical values can stand only once. Records with an inconclusive call do not appear. Calls of active or inactive are those of the source. Calls come from the whole dose curve; as a rule, active = well fitted curve in the direction sought with a large enough effect; inconclusive = small, poorly fitted or top-dose-only effect, or another doubt; inactive = no such curve, though single readings can be large or run the other way.
test: qHTS Assay for Identifying Gametocytocidal Compounds (AID 743244);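 for max response: actives lower the fluorescent signal which means gametocytes are killed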; settings: P. falciparum 3D7 stage III-V gametocytes, alamarBlue, 72 h; max response: stronger effect = lower value
In short: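 Fluorescence at Ex 525/Em 598 nm, recorded 24 h after alamarBlue addition, reports residual metabolic activity of 3D7 gametocytes (stages III–V) following 72 h compound exposure at 37 °C, 5% CO2.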
% is set by controls: 0 for no effect and ±100 for the full control effect; potency is the fitted concentration of half-maximal effect.

Compound	max response	Potency
CC(C)(C)c1nnc(NS(=O)(=O)c2ccccc2)s1	0.521% (inactive)	–
Cc1ccc(/C=N/n2c(-c3ccccc3)csc2=S)cc1	-23% (inactive)	–
CC(=O)N[C@@H](CCC(N)=O)C(=O)O	4.31% (inactive)	–
O=[N+]([O-])c1nccn1CO[C@@H](CO)[C@H](O)CO	-9.19% (inactive)	–
CCCCCC1Nc2cc(C(F)(F)F)c(S(N)(=O)=O)cc2S(=O)(=O)N1 (centres undefined)	13.4% (inactive)	–
CC(=O)[C@H]1CC[C@H]2[C@@H]3C=CC4=CC(=O)CC[C@@]4(C)[C@@H]3CC[C@]12C	-3.42% (inactive)	–
CO/N=C(/C(=O)N[C@@H]1C(=O)N2C(C(=O)[O-])=C(C[n+]3ccn4ncccc43)CS[C@H]12)c1nsc(N)n1	-9.85% (inactive) and -19.4% (inactive)	–
OCCc1ccccc1	0.746% (inactive)	–
CC[C@@H]([C@H](C)O)n1ncn(-c2ccc(N3CCN(c4ccc(OC[C@@H]5CO[C@@](Cn6cncn6)(c6ccc(F)cc6F)C5)cc4)CC3)cc2)c1=O	13.4% (inactive)	–
CCCCCC[C@@H](CCC)C(=O)O	16.9% (inactive)	–
CCOC(=O)NNc1nncc2ccccc12	-13.4% (inactive)	–
CSc1ccc(/C=C2/C(C)=C(CC(=O)O)c3cc(F)ccc32)cc1	-4.94% (inactive)	–
CO/N=C(/C(=O)N[C@@H]1C(=O)N2C(C(=O)OCOC(=O)C(C)(C)C)=C(C)CS[C@H]12)c1csc(N)n1	-0.603% (inactive)	–
O=C(O)[C@H](O)[C@@H](O)[C@H](O[C@@H]1O[C@H](CO)[C@H](O)[C@H](O)[C@H]1O)[C@H](O)CO	-7.07% (inactive)	–
CO[C@@H]1[C@@H](OC)[C@H](C)[C@@](O)(CC(=O)O)O[C@H]1[C@H](C)[C@H]1O[C@@]2(CC[C@@](C)([C@H]3CC[C@@](C)([C@@H]4O[C@@H]([C@H]5O[C@](C)(O)[C@H](C)C[C@@H]5C)C[C@@H]4OC4C[C@H](OC)[C@@H](OC)[C@H](C)O4)O3)O2)C[C@H](O)[C@H]1C (some centres undefined)	–	93.5 nM (active)
COC(=O)C1=C(C)NC(COC(N)=O)=C(C(=O)OC(C)C)C1c1cccc(Cl)c1Cl (centres undefined)	-16.2% (inactive)	–
O=C(NN1CCCC1)NS(=O)(=O)c1ccc(Cl)cc1	0.581% (inactive)	–
CC(C)(C)C(O)/C=C/c1ccc2c(c1)OCO2 (centres undefined)	-15.2% (inactive)	–
O=C(OCC1(COC(=O)c2cccnc2)CCCC(COC(=O)c2cccnc2)(COC(=O)c2cccnc2)C1O)c1cccnc1	-9.22% (inactive)	–
CO[C@@]1(NC(=O)CSC[C@@H](N)C(=O)O)C(=O)N2C(C(=O)O)=C(CSc3nnnn3C)CS[C@@H]21	3.25% (inactive)	–

Compound	max response	Potency
CN(CC1(C)CCCO1)S(=O)(=O)c1ccc(Cl)c(S(N)(=O)=O)c1 (centres undefined)	-10.7% (inactive)	–
CC(=O)OCC(=O)Nc1cc(C#N)cc(NC(=O)COC(C)=O)c1Cl	-6.24% (inactive)	–
O=C(O)C(=O)Nc1cccc(-c2nn[nH]n2)c1	-10.1% (inactive)	–
CC(C)(C)C(=O)OCOC(=O)C1N2C(=O)CC2S(=O)(=O)C1(C)C (centres undefined)	0.683% (inactive)	–
CC(C)C[C@H](NC(=O)CNC(=O)[C@H](Cc1ccc(O)cc1)NC(=O)[C@H](CO)NC(=O)[C@H](Cc1c[nH]c2ccccc12)NC(=O)[C@H](Cc1cnc[nH]1)NC(=O)[C@@H]1CCC(=O)N1)C(=O)N[C@@H](CCCN=C(N)N)C(=O)N1CCC[C@H]1C(=O)NCC(N)=O (stereo in doubt)	-1.4% (inactive)	–
CC(C)=CCC/C(C)=C/CC/C(C)=C/CCC(=O)OC/C=C(\C)CCC=C(C)C	-4.29% (inactive)	–
CCCC(=O)O[C@]1(C(=O)COC(=O)CC)CC[C@H]2[C@@H]3CCC4=CC(=O)CC[C@]4(C)[C@H]3[C@@H](O)C[C@@]21C	31.6% (inactive)	–
NCC(=O)O	-6.74% (inactive)	–
CCOC(=O)[C@H](CCc1ccccc1)N[C@@H](C)C(=O)N(CC(=O)O)C1Cc2ccccc2C1	-4.1% (inactive)	–
OCc1cccnc1	-22.7% (inactive)	–
CC1c2ccccc2CN1NC(=O)c1ccc(Cl)c(S(N)(=O)=O)c1 (centres undefined)	33.5% (inactive)	–
O=C1[C@@H]2[C@H]3CC[C@H](C3)[C@@H]2C(=O)N1CCCCN1CCN(c2ncccn2)CC1	4.19% (inactive)	–
O=C(CO)[C@@H](O)[C@H](O)[C@@H](O)CO	-0.255% (inactive)	–
CC(=O)Nc1c(I)c(NC(C)=O)c(I)c(C(=O)O)c1I	-5.52% (inactive)	–
CCc1cc(S(=O)(=O)O)c2cc(C(C)C)cccc1-2	0.277% (inactive)	–
CN(C)C(=O)CNC(=O)Cc1ccccc1	15% (inactive)	–
CO[C@]1(NC(=O)CSC(F)F)C(=O)N2C(C(=O)O)=C(CSc3nnnn3CCO)CO[C@H]21	19.9% (inactive)	–
O=C(CCCCC(=O)Nc1c(I)cc(I)c(C(=O)O)c1I)Nc1c(I)cc(I)c(C(=O)O)c1I	35.4% (inactive)	–
O=C1CC2(CCCC2)CC(=O)N1CCNCC1COc2ccccc2O1 (centres undefined)	2.39% (inactive)	–

Source: PubChem BioAssay (NCATS)
